# Assay results: article PMC5540273 (PLoS ONE, 2017)
# How the values were obtained:
# Conditions in all cases: concentration: 1 μM, replicates: in singlicate; n = 1
# [1] = test system: TYK2(JH2domain-pseudokinase)
# TYRO3 = test system: TYRO3
# ULK1 = test system: ULK1
# ULK2 = test system: ULK2
# ULK3 = test system: ULK3
# VEGFR2 = test system: T1, VEGFR2
# T1 construct: gene KDR
# VPS34 = test system: T2, VPS34
# T2 construct: gene PIK3C3
# VRK2 = test system: VRK2
# WEE1 = test system: WEE1
# WEE2 = test system: WEE2
# WNK1 = test system: WNK1
# WNK2 = test system: WNK2
# WNK3 = test system: WNK3
# WNK4 = test system: WNK4
# YANK1 = test system: T3, YANK1
# T3 construct: gene STK32A
# YANK2 = test system: T4, YANK2
# T4 construct: gene STK32B
# YANK3 = test system: T5, YANK3
# T5 construct: gene STK32C
# YES = test system: T6, YES
# T6 construct: gene YES1
# YSK1 = test system: T7, YSK1
# T7 construct: gene STK25
# YSK4 = test system: T8, YSK4
# T8 construct: gene MAP3K19
# 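Further: KINOMEscan kinase panel screen.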
SMILES,%Inh [1] [%],%Inh (TYRO3) [%],%Inh (ULK1) [%],%Inh (ULK2) [%],%Inh (ULK3) [%],%Inh (VEGFR2) [%],%Inh (VPS34) [%],%Inh (VRK2) [%],%Inh (WEE1) [%],%Inh (WEE2) [%],%Inh (WNK1) [%],%Inh (WNK2) [%],%Inh (WNK3) [%],%Inh (WNK4) [%],%Inh (YANK1) [%],%Inh (YANK2) [%],%Inh (YANK3) [%],%Inh (YES) [%],%Inh (YSK1) [%],%Inh (YSK4) [%]
Cc1ccc(C)c(NC(=O)NC2CCN(c3ccnc(Nc4ccc(F)cc4)n3)C2)c1 (stereo not shown) [GSK1379720],48,0,0,0,10,0,0,45,4,0,5,0,43,48,0,0,28,9,0,29
CC(=O)Nc1nc2cnc(Nc3cc(NC(=O)c4cccc(C5(C#N)CC5)c4Cl)ccc3C)nc2s1,0,15,0,6,0,40,22,0,0,32,0,0,0,0,0,12,25,82,0,0
Cc1cccc(NC(=O)Nc2ccc(Oc3ncnc4ccn(C)c34)cc2)c1,0,0,0,0,2,99.7,0,0,0,0,0,0,0,0,0,0,31,0,0,97.1
c1ccc(-c2cnc3nccnn23)cc1 [AH20685],3,0,5,0,0,0,0,0,33,0,0,2,1,0,6,0,0,0,0,0
C[C@@H](Oc1cc(-n2cnc3cc(-c4ccnc(NCCS(C)(=O)=O)c4)ccc32)sc1C(N)=O)c1ccccc1Cl [GSK907232],0,4,25,0,14,28,60,0,43,25,37,80,88,37,6,0,32,47,14,96.7
CCn1c(-c2nonc2N)nc2c(C#CC(C)(C)O)ncc(OCCCCN)c21.O=C(O)C(F)(F)F.O=C(O)C(F)(F)F [GSK507274],29,2,54,32,12,0,34,0,10,14,19,0,21,3,31,0,24,16,0,99.4
Cc1ccc(S(=O)(=O)Nc2ccc(Nc3nccc(Nc4cccc5[nH]ncc45)n3)cc2)cc1 [GSK581271],93.6,0,19,0,38,0,60,0,6,8,4,0,26,16,0,0,3,30,13,67
COc1cc(Nc2nccc(-c3c(-c4cccc(NC(=O)c5c(F)cccc5F)c4)nn4ccccc34)n2)cc(OC)c1OC [GSK323521],0,0,0,0,18,0,12,0,0,6,27,59,54,19,11,0,14,8,3,93.6
CCCCc1nn2ncccc2c1-c1ccnc(Nc2ccc(N3CCN(C)CC3)cc2)n1 [GW684941],93,1,23,6,17,94,15,50,4,9,11,31,54,56,78,74,25,81,0,57
O=C(Nc1cccc(-c2nn3ncccc3c2-c2ccnc(Nc3ccccc3)n2)c1)c1c(F)cccc1F [GSK198271],0,100,22,0,6,80,0,0,40,0,2,60,0,0,63,38,18,99.5,20,18
Cl.Cl.NCC(C(=O)Nc1cc(Br)c(-c2ccnc3[nH]ccc23)s1)c1ccccc1 (stereo not shown) [GSK1269851],18,0,23,0,15,0,0,0,0,22,7,100,25,11,8,0,0,7,0,95.5
COc1cc(Nc2nccc(N3CCC(NC(=O)Nc4cccc(C(C)=O)c4)C3)n2)cc(OC)c1OC (stereo not shown) [GSK1379753],19,0,18,0,78,0,0,0,6,0,0,65,59,41,14,0,0,12,2,75
Cc1ccc(C(=O)N2CC[C@@H](O)C2)cc1-n1c(C)cc(OCc2ccc(F)cc2F)c(Br)c1=O,0,0,0,0,0,0,0,0,0,0,0,0,0,0,0,0,0,20,0,0
Fc1ccc(-c2ncn(C3CCNCC3)c2-c2ccnc(Oc3ccc(-c4ccccc4)cc3)n2)cc1 [SB-245391],84,0,54,26,46,12,30,41,0,58,42,0,32,0,90.8,85,86,0,18,47
CCS(=O)(=O)c1ccc(OC)c(Nc2nccc(-c3c(-c4cccc(NC(=O)c5c(F)cccc5F)c4)nn4ncccc34)n2)c1 [GSK326180],26,0,12,0,25,16,0,0,17,5,17,35,18,14,0,56,24,90.1,0,33
Cc1ccc(F)c(C(=O)Nc2cccc(-c3nn4ccccc4c3-c3ccnc(Nc4cccc(F)c4)n3)c2)c1F [GSK361061],0,86,100,0,11,42,7,0,22,11,0,6,3,0,6,47,6,95.3,0,0
COc1cccc(-c2ccc3c(NC(=O)C4CC4)n[nH]c3n2)c1 [SB-710903],64,0,0,0,9,0,0,66,14,15,45,57,66,87,0,2,0,13,0,92.3
Cn1cc(-c2ccc3c(c2)CCN3C(=O)Cc2cccc(Cl)c2)c2c(N)ncnc21 [GSK2606590],13,0,11,0,18,49,1,0,0,0,13,18,25,5,10,0,21,21,18,98.2
CN1CCN(Cc2cccc(-c3ccc4c(Nc5ccc(Oc6ccccc6)cc5)ccnc4c3)c2)CC1 [GW578342],5,12,0,0,2,16,0,26,0,0,0,15,31,49,3,0,0,88,12,0
Nc1ncc(-c2cccnc2)c2scc(-c3ccc4c(c3)CCN4C(=O)Cc3ccccc3)c12 [GSK683281],0,15,7,0,10,30,29,0,22,17,17,28,12,0,21,10,29,28,27,46
